Bioassay records from PubChem.
WRN helicase inh: qHTS for Inhibitors of WRN Helicase | Bifunctional 3'-5' exonuclease/ATP-dependent helicase WRN (Homo sapiens), Q14191 | WRN helicase unwinding, fluorescent forked duplex, kinetic | Potency, µM (titrated, usually from 114 µM), actives largely listed as inhibitors | actives 0.46% (n = 360,000) | AID 651768, 2012; note: nearly all actives have a fitted effect of over 55% in size
Target sequence (Q14191 whole entry, looked up): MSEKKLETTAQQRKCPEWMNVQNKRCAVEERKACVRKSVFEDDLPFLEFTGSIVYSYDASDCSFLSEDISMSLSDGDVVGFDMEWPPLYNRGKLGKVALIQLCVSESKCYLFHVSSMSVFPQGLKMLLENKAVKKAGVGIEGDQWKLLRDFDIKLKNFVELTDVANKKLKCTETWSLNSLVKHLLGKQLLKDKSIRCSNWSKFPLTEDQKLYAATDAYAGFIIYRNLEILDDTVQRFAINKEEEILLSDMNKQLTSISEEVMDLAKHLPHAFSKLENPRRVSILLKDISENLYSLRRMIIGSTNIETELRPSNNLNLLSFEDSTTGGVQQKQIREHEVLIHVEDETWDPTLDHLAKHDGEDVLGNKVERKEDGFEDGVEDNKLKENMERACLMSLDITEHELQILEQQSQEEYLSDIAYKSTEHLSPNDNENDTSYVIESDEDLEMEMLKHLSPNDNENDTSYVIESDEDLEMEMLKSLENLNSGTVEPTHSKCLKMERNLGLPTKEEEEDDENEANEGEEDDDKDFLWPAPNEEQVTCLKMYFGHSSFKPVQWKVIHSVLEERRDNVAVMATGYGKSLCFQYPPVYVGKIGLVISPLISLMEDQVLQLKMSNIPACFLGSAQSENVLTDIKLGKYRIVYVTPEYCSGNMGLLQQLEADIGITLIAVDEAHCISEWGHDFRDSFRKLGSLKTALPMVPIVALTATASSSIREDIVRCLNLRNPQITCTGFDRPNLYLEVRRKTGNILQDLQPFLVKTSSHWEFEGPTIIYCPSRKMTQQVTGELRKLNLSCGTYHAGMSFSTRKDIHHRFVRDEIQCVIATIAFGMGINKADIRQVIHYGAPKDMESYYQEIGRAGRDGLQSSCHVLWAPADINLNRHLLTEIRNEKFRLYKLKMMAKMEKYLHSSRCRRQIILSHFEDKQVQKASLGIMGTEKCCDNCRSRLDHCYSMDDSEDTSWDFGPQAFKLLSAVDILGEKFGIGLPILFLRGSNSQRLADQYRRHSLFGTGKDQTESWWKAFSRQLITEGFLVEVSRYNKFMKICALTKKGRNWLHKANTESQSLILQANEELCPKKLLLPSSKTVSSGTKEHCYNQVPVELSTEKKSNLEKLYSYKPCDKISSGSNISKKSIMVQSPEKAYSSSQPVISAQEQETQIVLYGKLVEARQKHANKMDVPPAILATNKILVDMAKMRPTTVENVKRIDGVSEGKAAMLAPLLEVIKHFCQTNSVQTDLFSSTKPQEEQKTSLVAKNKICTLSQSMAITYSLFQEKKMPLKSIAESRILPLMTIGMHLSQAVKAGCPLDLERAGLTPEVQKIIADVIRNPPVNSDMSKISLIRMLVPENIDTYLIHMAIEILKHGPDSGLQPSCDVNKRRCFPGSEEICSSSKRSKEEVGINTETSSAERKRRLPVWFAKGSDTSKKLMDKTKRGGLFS
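Fluorescence dequenching readout, ex 525 nm/em 598 nm, kinetic mode: forked duplex DNA (100 nM final) with adjacent fluorophore and quencher unwound by WRN (20 nM final) with 2 mM ATP. Compound preincubation 15 min, room temperature.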
POLK inh: qHTS for Inhibitors of Polymerase Kappa; DNA polymerase kappa (Homo sapiens), Q9UBT6; purified Pol kappa, fluorescent DNA synthesis assay, 10 min; Potency, µM (doses to about 107 µM), hits mostly inhibitors; actives 0.53% (n = 400,000)
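Enzyme at 10 nM met test compounds for 15 min at room temperature. Substrate addition (50 nM final) began the reaction, which was monitored by fluorescence at 0 and 10 min.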
Pol eta inh: qHTS for Inhibitors of Polymerase Eta | DNA polymerase eta (Homo sapiens), Q9Y253 | recombinant Pol eta, fluorescent DNA replication assay | Potency, µM (top dose mostly 114 µM), usual class: inhibitors | actives 1.2% (n = 390,000) | AID 588591, 2011
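Pol eta at 10 nM preincubated with compounds 15 min at room temperature; reaction started with fluorescent substrate (50 nM final) and read kinetically at 0 and 10 min.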
Pol iota inh: qHTS for Inhibitors of Polymerase Iota; DNA polymerase iota (Homo sapiens), Q9UNA4; actives 1% (n = 390,000); Potency, µM (series often up to 115 µM), hits mostly inhibitors; Pol iota fluorescent replication assay, 10 min
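Pol iota at 10 nM preincubated 15 min with compounds at room temperature; reaction started with fluorescent substrate, 50 nM final. Fluorescence read kinetically at 0 and 10 min; buffer-only wells as negative control.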
POLB inh: qHTS Assay for Inhibitors of DNA Polymerase Beta; P06746; Pol beta primer extension/strand displacement, fluorescence kinetic; Potency, µM (series often up to 114 µM), hits mostly inhibitors; actives 1.3% (n = 340,000); AID 485314, 2010
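Human Pol beta at 10 nM; strand-displacement substrate 50 nM final. Compound exposure 15 min at room temperature before start, reaction 10 min at room temperature.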
Of the large screens only hits and unclear results are named; the others gave an inactive call. Compounds with a hit are over-represented: about 2.3% of the library has one in this group of screens. Calls come from the whole dose curve; as a rule, active = well fitted curve in the direction sought with a large enough effect; inconclusive = small, poorly fitted or top-dose-only effect, or another doubt; inactive = no such curve, though single readings can be large; an effect the other way counts as inactive or inconclusive.

CC1=NN(c2ccccc2)C(=O)/C1=C\c1ccc(Oc2ccc([N+](=O)[O-])cc2[N+](=O)[O-])cc1	Pol eta inh 50.1µM, Pol iota inh 1.78µM
CN(C[C@H](Cc1ccccc1)N(C[C@H](CC1CCCCC1)N(CCc1ccccc1)N=O)N=O)N=O	POLK inh inconclusive, Pol iota inh 89µM
O=C1/C(=C\c2ccc(Br)o2)SC(=Nc2ccccc2)N1c1ccccc1	POLK inh inconclusive, Pol iota inh inconclusive, POLB inh 0.398µM
COC(=O)CSc1nc(-c2ccccc2)cc(-c2ccco2)c1C#N	POLB inh 28.2µM
COC(=O)c1ccc(-n2c(C)cc(C(=O)CCl)c2C)cc1	Pol eta inh inconclusive, Pol iota inh 13µM
O=C(Nc1ccc2nc(-c3ccco3)c(-c3ccco3)nc2c1)NC1CC1	WRN helicase inh 10µM, POLK inh 10µM, Pol eta inh 1.3µM, Pol iota inh 1.3µM, POLB inh 3.5µM
CC(NS(=O)(=O)c1ccccc1)C(=O)NC1CCCC1 (stereo unspecified)	Pol eta inh 79.4µM, POLB inh inconclusive
COC(=O)CCC(=O)OC1(C)C(=O)C2=CN(CCCCO)C(c3ccc(OC)cc3)=CC2=C(Br)C1=O (stereo unspecified)	none (no result: WRN helicase inh, POLK inh, Pol eta inh, Pol iota inh)
COc1ccc(S(=O)(=O)N2CCCCC2)cc1NC(=O)CCc1nc2ccccc2c(=O)[nH]1	none (no result: POLB inh)
COc1cccc(/C=C/c2ccnc3ccccc23)c1OC	none (no result: WRN helicase inh, Pol eta inh, POLB inh)
N#C/C(=C\c1ccc(O)c(O)c1)C(=O)NCCc1ccccc1	POLK inh inconclusive, Pol eta inh 8.91µM, Pol iota inh inconclusive
N/C(=N\OC(=O)Cc1cccs1)c1ccccc1	Pol eta inh 16µM
Cc1cc2c(cc1C)N[C@]1(C[C@H]3CCC(=O)N4CC[C@@H](C1)[C@@H]34)C(=Nc1ccccc1C)N2	none (no result: WRN helicase inh, Pol eta inh, POLB inh)
CC1CCCCC1NC(=O)COC(=O)c1ccc([N+](=O)[O-])o1 (stereo unspecified)	Pol eta inh 89µM, Pol iota inh 32µM (no result: POLB inh)
CCc1nc2ccc(C(=O)N3CCN(c4ccccc4)CC3)cc2nc1CC	none
CC(=O)Nc1cccc(-n2nnc(SCC(=O)Nc3ccc(F)c(Cl)c3)n2)c1	Pol eta inh inconclusive, Pol iota inh 79.4µM, POLB inh inconclusive
CCCCCN1N=C(C)CC1=O	Pol iota inh 1.1µM
CCCCn1c(SCC(=O)c2ccccc2)nc2ccsc2c1=O	none
CC(c1ncncc1F)[C@](O)(Cn1cncn1)c1ccc(F)cc1F (stereo partly specified)	none (no result: WRN helicase inh, Pol eta inh, Pol iota inh, POLB inh)
COc1cc(C(C)=O)ccc1OCc1cn(CC(=O)c2ccc(O)cc2)nn1	Pol iota inh 4.47µM (no result: POLB inh)
CCOc1cccc(C2C=C(c3ccc4c(c3)OCO4)NC(c3ccccc3Cl)N2)c1O (stereo unspecified)	none (no result: WRN helicase inh, Pol eta inh, POLB inh)
Cc1ccc2c(c1)N(C(=O)N1CCC(C(=O)NCCc3ccc(Cl)cc3)CC1)CC(C)O2 (stereo unspecified)	Pol iota inh inconclusive (no result: WRN helicase inh)
CC(C)(C)n1ncc2c(=O)n(Cc3ccccc3C(F)(F)F)cnc21	none (no result: WRN helicase inh, Pol eta inh, POLB inh)
Cc1ccc2nc(NC(=O)COC(=O)CSc3nc(C)cc(C)n3)sc2c1	POLB inh 25µM
CCOc1cc(/C=C(\C#N)C(N)=O)cc(CSc2ccccc2)c1O	none (no result: WRN helicase inh, Pol eta inh, Pol iota inh, POLB inh)
O=C(Nc1cccc(S(=O)(=O)N2CCOCC2)c1)c1c2c(nc3ccccc13)CCC2	Pol eta inh inconclusive, Pol iota inh 44.7µM, POLB inh 10µM
CCOc1ccc(NC(=O)CC2Nc3cccc4cccc(c34)NC2=O)cc1 (stereo unspecified)	POLK inh inconclusive, Pol iota inh 5µM (no result: WRN helicase inh)
COc1ccc(CNC(=O)C[C@H]2C[C@H](C(=O)N3CCCCC3)[C@@]3(C)c4[nH]c5cc(-c6ccco6)ccc5c4CCN3C2=O)cc1OC	POLK inh inconclusive, Pol iota inh 40µM (no result: POLB inh)
Nc1ccc2oc(=O)ccc2c1I	none (no result: WRN helicase inh, Pol eta inh, Pol iota inh, POLB inh)
C=CCn1c(SCc2cc(=O)n3ccsc3n2)nc2sc(C)c(C)c2c1=O	Pol eta inh inconclusive, Pol iota inh 31.6µM, POLB inh 50.1µM
Cc1ccc(C)c(NC(=O)NNC(=O)c2cc3ccccc3cc2O)c1	POLK inh inconclusive, Pol eta inh inconclusive, Pol iota inh 35µM, POLB inh 35µM
Cc1ccc(C(=O)OCC(=O)NC2CCCCC2)o1	none
O=C(Cc1cccs1)Nc1ccc(N2CCOCC2)cc1	Pol eta inh 25.1µM, Pol iota inh inconclusive, POLB inh 25.1µM
COc1ccc(CN2CC[C@H]3C=CC[C@@H](C(=O)Nc4ccccc4)[C@H]3C2=O)cc1OC	Pol iota inh inconclusive (no result: WRN helicase inh, Pol eta inh, POLB inh)
O=C(CSc1ncc(-c2ccccc2)nn1)NCc1ccco1	Pol iota inh inconclusive, POLB inh 28.2µM
COCCCN1C(=O)C2C(C(=O)Nc3cc(C)cc(C)c3)C3C=CC2(O3)C1C(=O)NC1CCCCC1 (stereo unspecified)	WRN helicase inh inconclusive, Pol eta inh 22µM, Pol iota inh 13µM
Cc1cccc2c(=O)[nH]c3c(-c4nc(-c5ccc(Cl)cc5)cs4)c(O)cn3c12	Pol iota inh inconclusive (no result: WRN helicase inh, Pol eta inh, POLB inh)
COc1ccc(C2/C=C\CN(C(=O)C3CCCCC3)C(C)C(=O)N2Cc2ccc(F)cc2)cc1 (stereo unspecified)	none (no result: WRN helicase inh, Pol eta inh, POLB inh)
O=C(COC(=O)c1cc(S(=O)(=O)N2CCc3ccccc3C2)ccc1Cl)NCc1ccco1	WRN helicase inh inconclusive, POLK inh inconclusive, Pol eta inh 20µM, Pol iota inh inconclusive, POLB inh 39.8µM
CC1=NN(Cc2cc(C(C)(C)C)c(O)c(C(C)(C)C)c2)C(=O)C1	Pol iota inh inconclusive
Cc1ccc(S(=O)(=O)N2CCN(c3nc(-n4cncn4)nc4ccccc34)CC2)cc1	Pol iota inh inconclusive (no result: WRN helicase inh, Pol eta inh, POLB inh)
O=C(Cc1cccs1)Nc1ccc(Cl)c(S(=O)(=O)N2CCOCC2)c1	none (no result: POLB inh)
CC(C)CC1=C/C(=C/c2ccc(-c3ccccc3)o2)C(=O)O1	WRN helicase inh 50.1µM, POLK inh 44.7µM, Pol eta inh 2.82µM, Pol iota inh 20µM, POLB inh 15.8µM
COc1cc(/C=C2\CCC/C(=C\c3ccc(O)c(OC)c3)C2=O)ccc1O	Pol iota inh inconclusive
C#CCOCCOCCOCCNc1nc(N2CCN(C(=O)[C@H](Cc3ccc(O)cc3)n3cc([C@@H](N)CC(C)C)nn3)CC2)nc(N2CCN(C(=O)[C@H](Cc3ccc(O)cc3)n3cc([C@@H](N)CC(C)C)nn3)CC2)n1	POLB inh 31.6µM (no result: WRN helicase inh, POLK inh, Pol eta inh, Pol iota inh)
NC(=O)COC(=O)c1c2c(nc3ccccc13)CCCC2	none
CCC(C)NC(=O)c1cnn(-c2ccc(Cl)cc2)c1C1CCN(C(=O)OC(C)(C)C)CC1 (stereo unspecified)	none (no result: WRN helicase inh)
